Reference: PubChem BioAssay AID1445 (SRMLSC, 2008)
Screen size: about 220,000 compounds; about 910 (0.41%) were called active.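 The calls were made as follows: active = primary inhibition above the hit cutoff, then over 50% inhibition at one or more dose response concentrations (cut at about 23% in these data, passing the limit was not always enough); inconclusive = conflicting primary data, or primary hits not chosen for dose response; inactive = low primary inhibition, or under 50% at every dose.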 The sample as a whole holds a higher share of actives than the screen did. Potency and affinity values are given separately.

Biological target: Aminopeptidase N (Plasmodium falciparum (isolate 3D7)) (UniProt O96935)
Assay: P. falciparum M1AAP inhibitors, biochemical, fluorogenic H-Leu-NHMec substrate, 1536-well (AID 1445);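 also: plate controls were DMSO full reaction for no effect and no enzyme background for full effect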
Conditions: recombinant M1AAP, H-Leu-NHMec fluorogenic kinetic assay; at 30 µM, stronger effect = higher value unless noted

Chain of Aminopeptidase N (Plasmodium falciparum (isolate 3D7)) (O96935 whole entry, looked up): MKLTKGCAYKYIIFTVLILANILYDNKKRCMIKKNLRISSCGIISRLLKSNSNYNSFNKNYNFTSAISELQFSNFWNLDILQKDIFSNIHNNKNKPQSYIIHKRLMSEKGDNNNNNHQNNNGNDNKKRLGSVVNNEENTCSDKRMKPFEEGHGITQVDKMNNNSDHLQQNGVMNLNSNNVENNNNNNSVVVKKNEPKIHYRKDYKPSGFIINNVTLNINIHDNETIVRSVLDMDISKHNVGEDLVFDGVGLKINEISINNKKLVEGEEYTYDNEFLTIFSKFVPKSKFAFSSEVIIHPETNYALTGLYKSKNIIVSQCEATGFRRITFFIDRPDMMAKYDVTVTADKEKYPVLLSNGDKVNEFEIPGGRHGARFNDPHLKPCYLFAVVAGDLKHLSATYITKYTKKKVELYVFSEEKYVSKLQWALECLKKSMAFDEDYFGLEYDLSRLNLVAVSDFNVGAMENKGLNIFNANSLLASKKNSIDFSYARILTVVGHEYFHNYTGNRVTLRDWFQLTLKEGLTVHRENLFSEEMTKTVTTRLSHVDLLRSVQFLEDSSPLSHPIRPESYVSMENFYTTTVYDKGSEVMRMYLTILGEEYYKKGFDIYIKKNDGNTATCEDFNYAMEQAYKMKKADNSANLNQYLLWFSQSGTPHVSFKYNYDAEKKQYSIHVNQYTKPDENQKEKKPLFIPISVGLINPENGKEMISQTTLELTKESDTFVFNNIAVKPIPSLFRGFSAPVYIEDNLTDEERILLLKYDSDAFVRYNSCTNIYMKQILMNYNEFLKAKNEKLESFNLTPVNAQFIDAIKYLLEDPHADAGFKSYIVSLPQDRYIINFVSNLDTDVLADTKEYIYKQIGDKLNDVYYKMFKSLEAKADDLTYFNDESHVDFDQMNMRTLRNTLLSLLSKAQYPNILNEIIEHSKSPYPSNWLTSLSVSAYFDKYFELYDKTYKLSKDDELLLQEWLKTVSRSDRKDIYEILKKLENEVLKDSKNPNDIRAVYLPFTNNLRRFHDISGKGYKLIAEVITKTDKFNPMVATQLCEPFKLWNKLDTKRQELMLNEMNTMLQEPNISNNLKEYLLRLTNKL

inhibition, inactive:
Cc1cc(C)n2nc(C(=O)NNC(=O)c3ccccc3)nc2n1 5.93%, Cn1c(=O)n(CCc2ccccc2)c(=O)c2c1ncn2Cc1ccccc1 2.43%, CCOc1ccc(S(=O)(=O)N(CC(=O)N/N=C/c2ccc(-c3ccc([N+](=O)[O-])cc3)o2)c2ccccc2)cc1 15.9%, CCOC(=O)c1oc2ccccc2c1CN1CCN(C)CC1 0.88%, O=c1c(=Nc2ccccc2O)c(=O)c2ccccc12 -8.18%, CC1=CC(c2ccc(Cl)cc2)n2nc(N3C(=O)CCC3=O)nc2N1 (stereo unspecified) 14.2%, COC(=O)c1ccc(Sc2ccc(C)cc2)c(N)c1 11.3%, Cc1ccc2nc(-c3ccc(SCC(=O)N4CCc5ccccc54)nc3)[nH]c2c1 4.65%, Cc1nnc(-n2ncc(C#N)c2N)c2nn(-c3cccc(Cl)c3)c(C)c12 0.94%, CCN1C(=S)SC(=O)C1=C1C=C(C)OC(C)=C1 0.47%, O=C(CNC(=S)N(CCCN1CCOCC1)Cc1cccs1)NC1CCCC1 5.27%, CCCCCN(C(=O)NC(=O)Nc1ccccc1C)S(=O)(=O)c1ccccc1 -0.93%, COc1ccc(OC)c(CC(NC(C)=O)C(=O)NC2CCN(c3nc(OC)nc(OC)n3)CC2)c1 (stereo unspecified) 4.38%, CCO/C=C1/C(=O)N(c2ccc(OC)cc2)C(=O)c2ccccc21 4.8%, C=CCn1c(CNc2ccccc2)nnc1SCC(=O)N/N=C/c1ccccc1O 30.8%, CCN(CC)CCOC(=O)c1cccc2c1-c1ccccc1C2O (stereo unspecified) 1.02%, CC1=NN(c2nc(-c3ccc(C)cc3)cs2)C(=O)C1N=Nc1ccc2ccccc2c1 (stereo unspecified) -4.56%, O=C(NN1C(=O)/C(=C/c2cccs2)SC1=S)c1ccncc1 20.6%, COc1ccc([N+](=O)[O-])cc1NS(=O)(=O)c1ccccc1 6.84%, CCCNS(=O)(=O)c1ccc(OCC(=O)NCCC2=CCCCC2)cc1 7.1%, CCC(C)c1ccc2oc(-c3ccc(NC(=O)Cn4cnc5c(=O)n(C)c(=O)n(C)c54)cc3)nc2c1 (stereo unspecified) 17.4%, Cc1cc(C(=O)N/N=C/c2cc(Cl)cc([N+](=O)[O-])c2O)c2ccccc2n1 30.4%, O=C(CNC(=O)c1ccc(S(=O)(=O)N2CCCC2)cc1)N/N=C/c1ccc(Cl)cc1 3.87%, O=C(C1CC1)N1CCN(S(=O)(=O)c2ccc3c(c2)OCCO3)CC1 2.72%, CS(=O)(=O)C1=NSC2=NC(=O)/C(=C\c3cccn3-c3ccccc3Cl)C(=N)N21 12.3%, O=C(CCC(=O)Nc1ccc(Br)cc1)N/N=C/c1cc([N+](=O)[O-])ccc1O 13.8%, CCCCN(C)c1c(N2CCC(C(=O)OCC)CC2)c(=O)c1=O 12.2%, CC(C)c1ccc2oc(-c3ccc(N)cc3)nc2c1 4.91%, O=C(Cc1cccs1)Nc1nnc(-c2ccccc2)s1 8.23%, CCOC(=O)C1CCCN(CC(=O)c2c[nH]c3ccc(C)cc23)C1 (stereo unspecified) 5.27%, O=C1CCCc2oc3c(cc(NS(=O)(=O)c4ccc5c6c(cccc46)C(=O)N5)c4ccccc43)c21 3.6%, O=C(CCN1CCOCC1)NNC(=O)/C(=C/c1ccccc1)NC(=O)c1ccccc1 5.04%, CCOc1ccccc1-n1c(COc2ccccc2)nnc1SCC(N)=O 6.25%, CCOC(=O)Cc1nnc(NC(=O)CSc2nnc3c4ccccc4n(C)c3n2)s1 14%, Cc1ccc(S(=O)(=O)Nc2cc(-c3ccc(Cl)cc3)nn2C)cc1 4.66%, COc1cc(/C=C2\SC(c3ccc(C)cc3)=NC2=O)cc(OC)c1O 19.7%, Cn1c(SCC(=O)N2CCOCC2)nnc1-c1cccc(NC(=O)c2ccccc2)c1 16.6%, O=C(NN1C(=O)c2cc(Br)ccc2NC1c1cc(Br)cc(Br)c1O)c1ccncc1 (stereo unspecified) 15.9%, O=[N+]([O-])c1ccc(Cl)cc1N1CCCCC1 4.92%, Cc1cccc(C)c1-n1cccc1/C=C1\SC(=S)N(c2cccc(C(=O)O)c2)C1=O 6.85%, O=C(O)C1C2C=CC(C2)C1C(=O)NCc1cccnc1 (stereo unspecified) 2.34%, CSc1nnc(-c2cc3c(s2)-c2ccccc2CC3)o1 18.2%, CC(=O)NC1CCN(CC(=O)Nc2cccc([N+](=O)[O-])c2)CC1 1.46%, Cc1ccc(S(=O)(=O)N(Cc2cc3cc4c(cc3[nH]c2=O)OCCO4)CC2CCCO2)cc1 (stereo unspecified) 8.8%, O=C(O)CCC(=O)N1N=C(c2ccco2)CC1c1cccs1 (stereo unspecified) -6.29%, COc1ccc(-c2cc(=Nc3c(C)n(C)n(-c4ccccc4)c3=O)c3ccccc3o2)cc1 10.6%, COc1cc(/C=C2\SC(=O)N(Cc3ccc(Cl)cc3)C2=O)cc([N+](=O)[O-])c1O 29.4%, Cc1ccc(OCC(=O)Nc2ccc(S(=O)(=O)Nc3ccccn3)cc2)cc1C -0.21%, CCN1CCN(Cc2cc(=O)oc3ccc(Cl)cc23)CC1 1.72%, CCCn1c(=N)c(C(=O)NCC2CCCO2)cc2c(=O)n3cccc(C)c3nc21 (stereo unspecified) 7.23%, COc1cccc(N2CC(O)Cn3c2nc2c3c(=O)n(CCCc3ccccc3)c(=O)n2C)c1 (stereo unspecified) 2.82%, CS(=O)(=O)c1ccc2nc(NC(=O)c3ccc(N4C(=O)CCC4=O)cc3)sc2c1 5.15%, O=C(NC1CCN(C(=S)NCCc2ccccc2)CC1)C1CCCCC1 -6.9%, Cc1cc(SCC(=O)N2CCC(c3noc4ccc(F)cc34)CC2)nc2ccccc12 7.53%, N/C(Cc1nc(-c2ccc(Br)cc2)cs1)=N\O 1.76%, O=C(CN1CCN(C(=O)c2cccc(F)c2)CC1)NC1CCCCC1 -4.11%, FC(F)(F)c1nc2ccccc2[nH]1 -1.24%, Cc1ccc(S(=O)(=O)Nc2ccccn2)cc1[N+](=O)[O-] 2.61%, CC(C)c1cc(C(=O)Nc2sc3c(c2C#N)CCC3)no1 20.6%, O=C1NC(=S)N/C1=C\c1cccc([N+](=O)[O-])c1 -1.35%, CC1(C)Nc2ccccc2C(=O)N1NS(=O)(=O)c1ccccc1 2.35%, CCOc1ccc(-n2c(=O)[nH]cc(C(=O)N3CCc4ccccc43)c2=O)cc1 1.21%, CC(=O)Nc1ccc(S(=O)(=O)Nc2nc3ccccc3nc2Nc2ccc(S(N)(=O)=O)cc2)cc1 19.6%, NS(=O)(=O)c1ccc(-c2ccc(/C=N/NC(=O)c3ccccc3O)o2)cc1 11.7%, C/C(Cc1ccccc1)=N/NC(=O)CCCC(=O)N/N=C(/C)Cc1ccccc1 1.32%, CC(C)(C)c1ccc(SCCc2ccccn2)cc1 0.53%, O=C1CCC(C(=O)OCc2ccccc2)N1 (stereo unspecified) 2.24%, Cc1nc(SCC(=O)N2c3ccccc3Sc3ccccc32)n[nH]1 4.61%, Cc1cccc(NC(=O)N(Cc2cc3cc(C)cc(C)c3[nH]c2=O)CC2COCCO2)c1 (stereo unspecified) 2.91%, COc1cc(-c2nc3ccc4ccccc4c3c3c2CCC3)ccc1O 8.66%, O=C(NN1C(=O)/C(=C/C=C/c2ccco2)SC1=S)c1ccncc1 17.5%, CCOc1cc(/C=C(/C#N)c2nc3ccccc3[nH]2)ccc1Oc1ccc([N+](=O)[O-])cn1 1.44%, CC(/C=C1\SC(=S)N(NC(=O)c2ccc(O)cc2)C1=O)=C\c1ccccc1 4.4%, CC(C)CSC1=NSC2=NC(=O)/C(=C\c3ccccc3)C(=N)N12 -10%, O=C(NCc1ccccc1)c1ccc2c(c1)C(=O)N(Cc1ccncc1)C2=O -0.3%, COCCNC(=O)c1cc2oc3ccccc3c2n1C 15%, CC(=O)Nc1ccc(NC(=O)c2ccccc2S(=O)(=O)c2ccccc2[N+](=O)[O-])cc1 6.51%, CSc1nc(-c2ccccc2)c(C#N)c(=O)[nH]1 2.21%, O=C1NC(c2ccccc2)=C(c2ccccc2)C1=O 18.7%, O=C(CSc1nnc(Cc2cc(=O)[nH]c(=O)[nH]2)n1-c1ccc(Cl)cc1)NCC1CCCO1 (stereo unspecified) 0.41%, C=CCn1c(=NC(=O)CC)n(C)c2ccccc21 0.56%, CCS(=O)(=O)Nc1ccc(-c2nc3cccnc3s2)cc1 11.6%, Cc1cc(NC(=O)CSc2nnc(-c3ccncc3)n2-c2ccccc2)no1 10.6%, COc1ccc(N(CC(=O)Nc2ccccc2C(=O)O)S(=O)(=O)c2ccc(C)c([N+](=O)[O-])c2)cc1 6.07%, OC[C@H]1O[C@@H](n2cnc3c(Nc4ccccc4)ncnc32)[C@H](O)[C@@H]1O 0.67%, CCCOC(=O)Nc1nc2ccccc2o1 -8.89%, Cc1ccc(N/C=C2/Sc3ccccc3NC2=O)cc1 -2.38%, NC(=O)c1ccc(-n2nnnc2SCC(=O)Nc2ccc(N3CCOCC3)c(Cl)c2)cc1 -2.55%

inhibition, active:
COc1cc(C(N)=O)cc(Br)c1OC 23.4%, O=C(NCc1cccs1)C1CCN(S(=O)(=O)c2ccc3c(c2)OCCO3)CC1 23.4%, Cc1cc([N+](=O)[O-])ccc1NC(=S)NC(=O)Cc1ccccc1 23.7%, Cc1cc(-c2nc3c4c5c(sc4[nH]c(=O)n3n2)CCC5)c(C)o1 27.1%, Cc1ccc(Nc2cc(-n3nc(C)cc3C)ncn2)cc1 26.7%, Cc1ccc(-c2c(C#N)c(N)n3c(nc4ccccc43)c2C#N)cc1 25.5%, COc1ccc(N2CCN(CC(=O)N3CCC(C)CC3)CC2)cc1 24.4%, C=CCOc1ccc(C2c3c(oc4ccccc4c3=O)C(=O)N2CCCN2CCOCC2)cc1 (stereo unspecified) 24.2%
